From PubChem BioAssay AID1159580 (chemical genetic matrix, 2015)
About 2,000 (36%) of roughly 5,500 compounds were called active. Roughly 18% stayed inconclusive and do not appear here. Rule as the data show it: active = normalized growth mostly below about 0.91 (no sharp cut-off); inconclusive = no clear call, values can overlap the other calls; inactive = mostly above about 0.92. This is one part of the list.

Assay: chemical genetic growth profiling, strain panel (AID 1159580);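 also: tested at 20 µM; growth read once vehicle control cultures reached saturation at 30 °C; 1 = growth at the plate median or of vehicle wells; lower values mean less growth of the strain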
Details: S. cerevisiae deletion strains, growth OD
[1] = locus YAL013W, strain DEP1, hits give low values
[2] = locus YJR075W, strain HOC1, hits give low values
[3] = locus YMR307W, strain GAS1, hits give low values
[4] = locus YNL153C, strain GIM3, hits give low values
[5] = locus YNL322C, strain KRE1, hits give low values
[6] = locus YAL040C, strain CLN3, hits give low values
[7] = locus YCL061C, strain MRC1 (second series), hits give low values
[8] = locus YDR150W, strain NUM1, hits give low values
[9] = locus YDR363W, strain ESC2, hits give low values
[10] = locus YER002W, strain NOP16, hits give low values
[11] = locus YGR078C, strain PAC10, hits give low values
[12] = locus YNL175C, strain NOP13, hits give low values
[13] = locus YNL197C, strain WHI3, hits give low values
[14] = locus YNL224C, strain SQS1, hits give low values
[15] = locus YOR083W, strain WHI5 (second series), hits give low values

Measured: normalized growth

CCC1C2CC3C4N(C)c5ccccc5C45CC(C2C5OC(C)=O)N3C1OC(C)=O (configuration not stated)
inactive: [1] 1.01 | locus YBR021W, strain FUR4, hits give low values 1.01 | locus YBR229C, strain ROT2, hits give low values 1 | locus YCL029C, strain bik1, hits give low values 1.02 | locus YDL035C, strain GPR1, hits give low values 1.02 | locus YDL074C, strain BRE1, hits give low values 1.04 | locus YDL101C, strain DUN1, hits give low values 1.01 | locus YDL134C, strain PPH21, hits give low values 1.02 | locus YDL185W, strain tfp1, hits give low values 1.02 | locus YDL192W, strain arf1, hits give low values 1.01 | locus YDR101C, strain arx1, hits give low values 1.01 | locus YDR162C, strain NBP2, hits give low values 1.01 | locus YDR318W, strain mcm21, hits give low values 1.01 | locus YDR388W, hits give low values 1.03 | locus YDR502C, strain sam2, hits give low values 1.02 | locus YEL061C, strain CIN8, hits give low values 1.01 | locus YER110C, hits give low values 1.03 | locus YER155C, strain BEM2, hits give low values 1 | locus YER167W, strain BCK2, hits give low values 1.02 | locus YGL078C, strain dbp3, hits give low values 1 | locus YGL086W, strain mad1, hits give low values 0.997 | locus YGL248W, strain PDE1, hits give low values 1.01 | locus YGR135W, strain pre9, hits give low values 1.01 | locus YGR252W, strain gcn5, hits give low values 1.02 | locus YHR030C, strain SLT2, hits give low values 1.02 | locus YHR079C, strain IRE1 (second series), hits give low values 1 | locus YHR094C, strain hxt1, hits give low values 1.01 | locus YHR129C, strain ARP1, hits give low values 1.02 | locus YHR200W, strain rpn10, hits give low values 1.02 | locus YIL066C, strain RNR3, hits give low values 1.02 | locus YIL073C, strain SPO22, hits give low values 1.08 | locus YIL125W, strain kgd1, hits give low values 1.03 | locus YIR030C, strain dcg1, hits give low values 1.01 | locus YJL095W, strain BCK1, hits give low values 1.01 | locus YJL134W, strain LCB3, hits give low values 1.02 | locus YJL168C, strain set2, hits give low values 1.02 | locus YJL187C, strain SWE1 (second series), hits give low values 1.01 | locus YJR043C, strain POL32, hits give low values 1.01 | [2] 1.04 | locus YKL009W, strain mrt4, hits give low values 1.02 | locus YKL068W, hits give low values 1 | locus YKL085W, strain MDH1 (second series), hits give low values 0.995 | locus YKL085W, strain MDH1, hits give low values 0.995 | locus YKR001C, strain vps1, hits give low values 1.03 | locus YLR039C, strain RIC1, hits give low values 1.07 | locus YLR058C, strain SHM2, hits give low values 1.01 | locus YLR102C, strain apc9, hits give low values 1.03 | locus YLR262C, strain YPT6, hits give low values 1.09 | locus YLR268W, strain sec22, hits give low values 1.02 | locus YLR330W, strain CHS5, hits give low values 1.02 | locus YLR342W, strain FKS1 (second series), hits give low values 1.03 | locus YLR371W, strain rom2, hits give low values 1.01 | locus YLR418C, strain cdc73, hits give low values 1.04 | locus YML016C, strain PPZ1, hits give low values 1.01 | locus YML032C, strain rad52, hits give low values 1.02 | locus YML124C, strain tub3, hits give low values 1.01 | locus YMR078C, strain ctf18, hits give low values 0.999 | locus YMR223W, strain ubp8, hits give low values 1.01 | locus YMR263W, strain SAP30, hits give low values 1.01 | [3] 0.992 | locus YNL067W, strain RPL9B, hits give low values 1.02 | locus YNL128W, strain TEP1, hits give low values 1.01 | [4] 1 | locus YNL233W, strain BNI4, hits give low values 1.02 | locus YNL250W, strain rad50, hits give low values 1.01 | locus YNL271C, strain bni1, hits give low values 1.01 | locus YNL298W, strain CLA4, hits give low values 1.02 | locus YNL307C, strain MCK1, hits give low values 1.02 | [5] 1.01 | locus YNR052C, strain pop2, hits give low values 1.02 | locus YOL006C, strain TOP1, hits give low values 1.14 | locus YOL012C, strain htz1 0.814 | locus YOL147C, strain pex11, hits give low values 1.02 | locus YOR061W, strain CKA2, hits give low values 1.01 | locus YOR069W, strain VPS5, hits give low values 1.01 | locus YOR136W, strain idh2, hits give low values 1.02 | locus YOR144C, strain elg1, hits give low values 1.01 | locus YOR184W, strain ser1, hits give low values 1.01 | locus YOR316C, strain cot1, hits give low values 1.02 | locus YPL055C, strain LGE1, hits give low values 1.04 | locus YPR119W, strain clb2, hits give low values 1 | locus YPR141C, strain kar3, hits give low values 1.01 | locus YPR163C, strain tif3, hits give low values 1.02 | locus YPR167C, strain met16, hits give low values 1.01 | strain wtn01, hits give low values 1.04

CO[C@H]1CC=C2CCN3CCC4=C(CC(=O)OC4)[C@]23C1
inactive: [6] 0.99 | [7] 1 | [8] 1.01 | [9] 1.07 | [10] 1.01 | [11] 1.01 | [2] 1.01 | [3] 0.999 | [4] 0.981 | [12] 1.01 | [13] 1.03 | [14] 0.997 | [5] 0.998 | [15] 1.06

Nc1ccn([C@H]2CC[C@@H](CO)O2)c(=O)n1
inactive: [1] 1.01 | [6] 1.01 | [7] 0.988 | [8] 0.994 | [9] 1.01 | [10] 0.987 | [11] 0.989 | [3] 0.993 | [4] 1.04 | [12] 1 | [13] 1 | [14] 0.997 | [15] 1.01
